PAX8 inh HTS: inhibitors of PAX8 transcriptional activity in RMG-I cells; RMG-I TPO-luciferase reporter, SteadyGlo, 24 h; inhibition, % at 12.6 µM; 1.2% of 360,000 active; AID 652154;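 active = mean replicate inhibition at least 60% with every replicate also reaching 60%; inconclusive = only one of the two criteria is met; inactive = mean below 60% and not all replicates reaching 60%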;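 note: luciferase light reporting Pax8 driven TPO promoter activity; plate controls were median of neutral control wells for no effect and mitoxantrone controls for full effect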
EWS-Fli block: inhibitors of EWS/Fli oncoprotein transcriptional activity; inhibition, % at 12.6 µM; A673 NR0B1-luciferase reporter, viability-normalised; 0.67% of 350,000 active;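 active = mean inhibition of at least 50% after viability correction, with every replicate also passing that limit; inconclusive = mean reaches 50% but only one of two replicates passes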;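 note: firefly luciferase signal divided by Alamar Blue viability fluorescence both relative to DMSO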
esBAF inh: SWI/SNF esBAF complex inhibition. mouse ES cells, Bmi1-luciferase knock-in reporter, 24 h; 100% = twice the neutral-well signal. reporter increase, % at 12.5 µM. 2% of 350,000 active; in the data active = activation above about 40%; inconclusive = no clear call, values can overlap the other calls;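 note: 0% = median of the plate's neutral control wells and 100% = double that signal; a rise in the Bmi1 reporter signal indicates esBAF inhibition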
MITF TRPM1 inh: inhibitors of MITF-driven TRPM1 promoter in melanoma cells | SK-MEL-5 TRPM1 promoter luciferase, 24 h | inhibition, % at 12.5 µM | 0.83% of 330,000 active;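 active = mean inhibition across replicates of 60% or more, whatever share of single replicates reaches that level; inconclusive = some that reach 60%, reason not given; inactive = mean inhibition across replicates below 60%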
Wnt bcat act: Wnt/beta-catenin pathway activation. Wnt/beta-catenin reporter cell assay, activator, plate reader. activation, % at 9.35 µM. 1.2% of 300,000 active; in the data active = activation above about 30%, passing the limit was not always enough; inconclusive = no clear call, values can overlap the other calls;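 note: 0% = neutral control wells and 100% = positive control wells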
MITF act: MITF TRPM1 promoter activation in melanoma cells. AID 588334. activation, % at 12.5 µM. SK-MEL-5 TRPM1-promoter luciferase, 24 h; % of positive control, neutral wells = 0. 0.75% of 300,000 active;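 active = mean activation of at least 80% with every replicate also reaching 80%; inconclusive = mean reaches 80% but some replicate falls short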;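 note: 0% = neutral control wells and 100% = parthenolide positive control wells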
Starred values were filed as active, the others as inactive; ? = inconclusive; · = no result shown; ! = not confirmed by another sample. The list is not random: actives were taken first. Their share in the collection is about 4%.

SMILES	PAX8 inh HTS	EWS-Fli block	esBAF inh	MITF TRPM1 inh	Wnt bcat act	MITF act
CO[C@@H]1CN(C)C(=O)c2cc(NC(=O)NC(C)C)ccc2OC[C@@H](C)NC[C@@H]1C	-4	-10	0	·	·	·
Fc1ccc(CSc2nc3ccccc3[nH]2)cc1	·	·	33	-106	·	104*
Cc1sc(=NC(=O)c2ccco2)n(C)c1-c1ccc(F)cc1	·	·	·	-109	·	101*
Cc1ccc(NC(=O)C(=O)NCCc2c[nH]c3ccccc23)cc1C	22	37	·	2	-1	0
Cc1c(CC(=O)NCC(C)C)c(=O)oc2cc3c(cc12)CCC(C)(C)O3	-32	-39	27	-12	4	20
Cc1noc(C)c1S(=O)(=O)Nc1ccc2c(c1)C(=O)N([C@H](C)CO)C[C@H](C)[C@@H](CN(C)Cc1ccc(C(F)(F)F)cc1)OCCCC[C@H](C)O2	72*	·	11	·	·	·
COc1cccc(S(=O)(=O)N2CC[C@@H]3[C@@H](CO)Nc4ccc(C#Cc5ccccc5)cc4[C@@H]32)c1	8	-10	2	·	·	·
Cc1ccc2c(COC(=O)CNC(=O)c3ccccc3)cc(=O)oc2c1	-25	-18	·	-17	9	14
CC(/C=C/c1ccco1)=N/NC(=O)OC(C)(C)C	-38	-3	·	-29	57*	33
C[C@@H]1CCCCO[C@H](CN(C)C)[C@H](C)CN([C@H](C)CO)C(=O)c2cc(NS(=O)(=O)c3ccccc3)ccc2O1	7	0	-6	·	·	·
Cc1ccc(S(=O)(=O)Nc2ccc3c(c2)CC(=O)N([C@@H](C)CO)C[C@@H](C)[C@H](CN(C)S(=O)(=O)c2c(C)noc2C)O3)cc1	-18	5	4	·	·	·
COc1ccccc1CNC(=O)C[C@@H]1C=C[C@H](NC(C)=O)[C@@H](CO)O1	-7	-4	-3	·	·	·
Cc1ccc(C(=O)O)cc1NC(=S)NC(=O)c1ccc(-c2ccccc2)cc1	-116	-33	62*	-14	11	18
O=C(Cc1ccccc1)Nc1ccc(NC(=O)c2ccco2)nc1	-186	·	46*	-63	40*	·
O=C(Cc1csc(Nc2nc(=S)[nH]c3ccccc23)n1)N1CCN(c2cccc(Cl)c2)CC1	27	46	-4	78*	-3	-76
O=C(O)C[C@@H]1CC[C@@H](NC(=O)Nc2ccccc2)[C@@H](CO)O1	-2	-4	-4	·	·	·
Cc1cc(C)c2c(N)c(C(=O)N/N=C/c3cccs3)sc2n1	-125	-107	·	·	45*	·
C[C@@H]1CN([C@H](C)CO)C(=O)c2cc(NC(=O)CCCN(C)C)ccc2O[C@@H](C)CCCCO[C@H]1CN(C)S(=O)(=O)c1cccs1	-30	-12	·	·	·	·
COc1cccc2cc(-c3nc(-c4cccs4)cs3)c(=O)oc12	-186	·	·	-80	59*	85*
COc1ccc2c(c1)oc(=O)c1ccccc12	·	-41	41*	·	10	·
C[C@@H]1CN([C@@H](C)CO)C(=O)c2cc(NC(=O)C3CC3)ccc2O[C@H]1CN(C)S(=O)(=O)c1cn(C)cn1	·	-4	4	·	·	·
COc1ccc(-c2csc(NC(=O)CSc3nc(SC)ns3)n2)cc1	-1	-36	67*	12	3	-9
Cc1ccc([N+](=O)[O-])cc1NC(=S)NC(=O)c1ccco1	8	·	9	-8	·	9
O=C(O)C(=O)Nc1nc(-c2ccc3c(c2)OCCO3)cs1	18	-2	18	-1	6	0
C[C@H]1CN([C@@H](C)CO)C(=O)c2cccc(NS(=O)(=O)c3ccc(Cl)cc3)c2O[C@H]1CN(C)C(=O)Nc1ccc(F)cc1	48	1	5	·	·	·
SMILES	PAX8 inh HTS	EWS-Fli block	esBAF inh	MITF TRPM1 inh	Wnt bcat act	MITF act
Cc1cccn2c(=O)c3cc(C(=O)N4CCCCC4)sc3nc12	27	·	47*	-14	10	14
CN1C(=O)c2cc(NC(=O)c3cccs3)ccc2OC[C@@H]2O[C@@H](CC(=O)NCC(F)(F)F)CC[C@@H]21	0	2	2	·	·	·
COc1cccc(-c2nnc(-c3ccc4ccccc4c3)o2)c1	-133	-9	·	-60	51*	56
O=C(Nc1cccc(Cl)c1)N1C[C@H]2[C@@H](c3ccccc31)[C@H](CO)N2Cc1ccncc1	32	3	11	·	·	·
Cc1noc(C)c1S(=O)(=O)Nc1ccc2c(c1)C(=O)N([C@@H](C)CO)C[C@H](C)[C@@H](CN(C)Cc1ccc3c(c1)OCO3)OCCCC[C@@H](C)O2	-13	-5	-3	·	·	·
COc1cc2c3nnc(-c4ccc(F)cc4)c-3cn(Cc3ccccc3)c2cc1OC	69*	42	22	·	-10	·
Cc1ccccc1-c1nnc(-c2ccccc2C)o1	-158	·	·	-59	47*	58
O=C(Nc1ccc(F)c(Cl)c1)c1csc(COCCO)n1	-107	-57	51*	·	23	·
C[C@@H]1CN([C@H](C)CO)C(=O)c2cc(NC(=O)NC3CCCCC3)ccc2O[C@@H](C)CCCCO[C@@H]1CN(C)C(=O)Nc1ccc(F)cc1	13	27	·	·	·	·
COc1ccc(S(=O)(=O)N2Cc3ccccc3CC2C(=O)Nc2nccs2)cc1OC (stereo not drawn)	·	·	44*	-41	29	41
COc1ccc(NC(=O)c2ccccc2-c2ccccc2)cc1	8	5	·	13	0	-14
Cc1ccc(NCc2nc3ccccc3n2C)cc1	·	·	72*	-21	·	·
COc1ccc(S(=O)(=O)N(C)C[C@H]2OCCCC[C@H](C)Oc3ccc(NS(=O)(=O)c4ccc(C)cc4)cc3C(=O)N([C@H](C)CO)C[C@@H]2C)cc1	?	-2	6	·	·	·
O=C(CSC1=NCCN1)Nc1cccc([N+](=O)[O-])c1	47	25	-4	36	41*	-37
Cc1ccsc1/C=N/NC(=O)c1c[nH]c2ccccc12	-92	·	36	-38	?	34
C[C@H](CO)N1C[C@H](C)[C@H](CN(C)C(=O)CN(C)C)Oc2ncc(-c3ccc(C#N)cc3)cc2C1=O	·	-2	7	·	·	·
CC(C)C(=O)NC(c1ccco1)c1ccc2cccnc2c1O (stereo not drawn)	·	·	-21	76*	·	-74
O=[N+]([O-])c1nn(-c2ccc3c(c2)OCCO3)n(O)c1=NC1CCCC1	-89	·	34	-31	33*	·
COc1ccc(C2=CC(=O)CC(c3ccc(OC)cc3)C2)cc1 (stereo not drawn)	-11	-20	12	-28	2	22
CCc1ccc(NC(=O)c2cnc3n(c2=O)CCS3)cc1	-99	-69	61*	-40	10	34
C[C@@H]1CN([C@H](C)CO)C(=O)c2cc(C#Cc3ccccc3F)cnc2O[C@H]1CN(C)C	0	-15	-4	·	·	·
O=C(NCc1ccco1)c1ccc2ccccc2c1	·	·	72*	-90	·	90*
O=C(Oc1ccccc1)c1cc(O)c(O)c(O)c1	·	·	-1	·	·	·
COc1ccccc1-c1ccc(C2[C@@H]3CN(S(=O)(=O)c4ccc(C)cc4)C[C@H]2N3)cc1 (stereo partly drawn)	11	4	·	·	·	·
COc1ccc2sc(NC(C)=O)nc2c1	·	·	27	-58	48*	54
CC(C)C(=O)Nc1nc(-c2ccccc2)ns1	-180	·	56*	-127	-5	135*
Cc1cc(C)cc(OC(=O)CCN2C(=O)c3ccccc3C2=O)c1	·	·	-1	1	·	0
